USP1-UAF1 inh = Inhibitors of USP1/UAF1: Primary Screen | Ubiquitin carboxyl-terminal hydrolase 1 (Homo sapiens), O94782 | recombinant USP1/UAF1, Ub-Rhodamine cleavage fluorescence | Potency, µM (top dose mostly 57.1 µM), actives largely listed as inhibitors | 390,000 compounds, 0.23% hits | AID 743255, 2014; also: nearly all actives have a fitted effect of over 60% in size
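High-throughput fluorogenic screen: 1nM USP1/UAF1 complex, Ub-Rho substrate 150nM final, 50mM HEPES pH 7.8 with 0.5mM EDTA, 0.1 mg/ml BSA, 1mM TCEP and 0.01% Tween-20.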
Tau fibril FP = qHTS for Inhibitors of Tau Fibril Formation, Fluorescence Polarization; Microtubule-associated protein tau (Homo sapiens), P10636; K18 P301L tau heparin fibrillization, Alexa594 FP, 6 h; Potency, µM (top dose mostly 57.7 µM), actives largely listed as inhibitors; 280,000 compounds, 0.39% hits; AID 1468, 2008; also: nearly all actives have a fitted effect of over 55% in size
Target sequence (P10636 561-689 P618L limits assumed): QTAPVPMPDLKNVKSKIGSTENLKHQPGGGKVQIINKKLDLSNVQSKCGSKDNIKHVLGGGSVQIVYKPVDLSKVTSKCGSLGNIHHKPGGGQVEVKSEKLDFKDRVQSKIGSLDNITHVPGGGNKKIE
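K18 P301L tau (15 uM unlabeled/0.24 uM Alexa 594-labeled, final) + compound + heparin 20 uM final; 100 mM NaOAc pH 7; 6 hr 37 C; ThT 30 uM final added, 1 hr RT; FP ex 555/em 632 nm.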
Tau fibril ThT = qHTS for Inhibitors of Tau Fibril Formation, Thioflavin T Binding. Microtubule-associated protein tau (Homo sapiens), P10636. recombinant tau K18 P301L, heparin-induced fibrillization, ThT fluorescence. Potency, µM (doses to about 57.4 µM), hits mostly inhibitors. 270,000 compounds, 2.1% hits. AID 1460, 2008; also: nearly all actives have a fitted effect of over 55% in size
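ThT emission at 510 nm, taken 1 hr after adding 30 uM dye, quantifies aggregates formed when 20 uM heparin acts on human tau K18 P301L for 6 hr at 37 C.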
FBPA coupling cs = qHTS Assay for Inhibitors of Fructose-1,6-bisphosphate Aldolase from Giardia Lamblia: Coupling assay counterscreen. coupling enzyme system counterscreen, AmpLite Red fluorescence. activity change, negative = inhibition, % at 58.2 µM, hits read low. 290,000 compounds, 0.67% hits; in the data active = activity change below about -30%
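Counterscreen lacking aldolase: glyceraldehyde-3-phosphate coupling-enzyme reagent preincubated 10 min at RT with compound (at 57.5 uM final), then substrate/coupling system with AmpLite Red added; fluorescence read at 525/598 nm after 20 min RT.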
Tau fluor cs = Counterscreen qHTS for Inhibitors of Tau Fibril Formation, Fluorescence Polarization. tau K18 P301L Alexa594 fluorescence, heparin fibrillization. AID 1463, 2008. Potency, µM (series often up to 57.7 µM). 280,000 compounds, 0.93% hits; also: nearly all actives have a fitted effect of over 55% in size
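Human tau K18 P301L (15 uM unlabeled, 0.24 uM Alexa 594-labeled) in 100 mM sodium acetate pH 7 with 20 uM heparin, 6 hr at 37 C. ThT 30 uM added, 1 hr ambient; Alexa 594 FP and total fluorescence read at 555/632 nm.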
Numbers stand for hits; . = inactive; ? = inconclusive; / = no result given; ! = repeats disagree; [ ] = remark or other dose. This is a sample that favours compounds with a hit; in the whole collection about 2.3% have one here. Unless noted, calls follow the shape of the dose curve; as a rule, active = well fitted curve in the direction sought with a large enough effect; inconclusive = small, poorly fitted or top-dose-only effect, or another doubt; inactive = no such curve, though single readings can be large; an effect the other way counts as inactive or inconclusive.

SMILES | USP1-UAF1 inh | Tau fibril FP | Tau fibril ThT | FBPA coupling cs | Tau fluor cs
Cc1nc2ccccc2c(=O)n1/N=C/c1ccc(O)c(O)c1O | . | / | / | -45 | /
O=C(NC(CSCc1ccccc1)C(=O)N/N=C/c1ccc(O)cc1O)c1ccc([N+](=O)[O-])cc1 (stereo not drawn) | . | ? | ? | . | 13µM[quencher]
Cn1c(=Nc2ccc(N3CCOCC3)cc2)ccc2ccccc21 | . | . | . | . | .
O=C(O/N=C\c1ccc(N2CCOCC2)c([N+](=O)[O-])c1)c1ccccc1Cl | . | . | 13µM | . | ?
N#C/C(=N\Nc1cccc(C(F)(F)F)c1)C(=O)c1ccsc1 | . | . | 14µM | . | ?
O=C(COC(=O)C1CCCC1)Nc1ncc(Cl)cc1Cl | . | / | / | / | /
O=C(O)C1=CCCc2ccc(F)cc21 | . | / | / | / | /
Cc1nc2sc(C(=O)Nc3ccc(F)cc3)c(N)c2c(-c2ccc(Br)cc2)c1C(=O)Nc1ccc(Cl)cc1 | ? | ? | . | / | .
CCC1=Nc2ccccc2NC2=C1C(=O)CCC2 | . | ? | 25µM | . | ?
O=C(/C=N/O)NCCCCNC(=O)/C=N/O | / | ? | .[11.5 µM] | . | .[11.6 µM]
COC(=O)CCC(=O)OC1(C)C(=O)C=C2C=C(C3CC3)N(Cc3ccccc3)C=C2C1=O (stereo not drawn) | ? | ? | 11µM! | . | .[11.6 µM]
COc1cccc(Nc2nc(-c3sc(N)nc3C)cs2)c1 | . | . | 11.2µM | . | 14.1µM[quencher]
C/C(=N\NC(=O)CCC(=O)O)c1c(-c2ccccc2)c2cc(Br)ccc2[nH]c1=O | . | . | / | . | .
COc1ccc(-c2cc(C(F)(F)F)c3c(n2)sc2c(O)cc(=O)[nH]c23)c(OC)c1 | ? | . | 14µM | . | .
COC/C=C/C1=CC2=CC(=O)C(C)(OC(=O)c3ccco3)C(=O)C2=CO1 (stereo not drawn) | / | ? | 25µM | . | ?
COC(=O)C1=C(C(=O)OC)SC2(S1)C(C(=O)OC)=C(C(=O)OC)SC1=C2c2cc(C)ccc2NC1(C)C | . | ? | 13µM | . | ?
COc1cc(C(=O)Nc2ccc3nc(SCc4ccc(C)cc4)sc3c2)cc(OC)c1OC | . | ? | ? | / | ?
COc1cc(/C=N/N(C)c2ccccc2)cc(Cl)c1O | . | ? | ? | . | 14.1µM[quencher]
O=C1/C(=C/c2cccnc2)SC(=S)N1CC1CCCO1 (stereo not drawn) | . | . | . | . | .
Oc1c(/C=N/c2ccccn2)sc2ccccc12 | . | ? | 5.6µM | . | 2.8µM[fluorescent]
Cc1cn2c(=O)cc(COC(=O)c3cccc(NC(=O)COc4ccccc4)c3)nc2s1 | . | . | ? | / | .
CN1/C(=C/c2cc[n+](C)c3ccccc23)C=Cc2ccccc21 | . | ? | 7.08µM | . | .
O=C(N/N=C/c1c[nH]c2ccccc12)c1[nH]c2ccc(Br)cc2c1-c1ccccc1 | ? | . | ? | . | 4µM[quencher]
Oc1cc2c(cc1C(c1ccc(Br)cc1)N1CCCC1)OCO2 (stereo not drawn) | . | . | 22µM | . | ?
CC1(C)CC(=O)C(C(c2ccc(F)cc2)C2C(=O)CC(C)(C)CC2=O)C(=O)C1 | . | . | . | . | .
SMILES | USP1-UAF1 inh | Tau fibril FP | Tau fibril ThT | FBPA coupling cs | Tau fluor cs
O=C(O)c1cc(O)ccc1O | . | / | / | / | /
COc1ccc(CS(=O)(=O)/C(Cl)=C(/Cl)C(=O)Nc2ccc(OC)nc2)cc1 | . | ? | 7.94µM | . | .
O=C(N/N=C/c1ccc([N+](=O)[O-])o1)c1ccc(O)cc1 | . | . | 10µM | . | .
O=C(Nc1nc2ccc(F)cc2s1)c1nc(S(=O)(=O)Cc2ccccc2F)ncc1Cl | . | . | 10µM | / | .
COc1ccc(-c2nc(CSc3nnc(C)n4c3cc3oc(C)cc34)c(C)o2)cc1OC | . | ? | ? | / | .
CCOC(=O)N1CCN(S(=O)(=O)c2ccc(C(=O)NNc3nc4c(C)cccc4s3)cc2)CC1 | . | ? | 20µM | . | ?
C(=N\Nc1nc2ccccc2[nH]1)/c1ccc2c(c1)OCCO2 | . | . | 4µM | . | ?
CCOC(=O)c1cc(-c2ccc(OC)cc2)n(CCC(=O)NCCc2ccccc2)c1C | . | ? | . | / | .
CCOc1ccc(NS(=O)(=O)c2ccc3[nH]cc(C(=O)NC4CCCC4)c(=O)c3c2)cc1 | . | 25µM | . | / | ?
